Compounds without any hit were thinned out: in the full panel of roughly 83,000, 20% have a hit.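 How to read the values: 0–100, growth inhibition (40 = 60% inhibited); 0, no net growth; -100 to 0, cell death (-40 = 40% of starting cells died; -100 = all dead).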 Active and inactive are the calls of the source. Rule for the calls: active = growth percent below 10; inactive = the rest.
Columns and labels:
Test in all cases: NCI-60 one-dose screen, 48 h (100 = growth as untreated, 0 = no growth, -100 = all killed)
Conditions in all cases: 10 µM unless noted
SR leukemia = test system: SR leukemia
RPMI-8226 leukemia = test system: RPMI-8226 leukemia
OVCAR-8 ovarian = test system: OVCAR-8 ovarian
OVCAR-5 ovarian = test system: OVCAR-5 ovarian
OVCAR-4 ovarian = test system: OVCAR-4 ovarian
SK-OV-3 ovarian = test system: SK-OV-3 ovarian
IGROV1 ovarian = test system: IGROV1 ovarian
OVCAR-3 ovarian = test system: OVCAR-3 ovarian
HS 578T breast = test system: HS 578T breast
NCI/ADR-RES ovarian = test system: NCI/ADR-RES ovarian

Measured: growth

c1coc(CNc2ccnc(Nc3ccc(OCCN4CCCCC4)cc3)n2)c1
active: OVCAR-8 ovarian -5.87%
inactive: SR leukemia 61.5% | RPMI-8226 leukemia 71.1% | OVCAR-5 ovarian 97% | OVCAR-4 ovarian 87.6% | SK-OV-3 ovarian 103% | IGROV1 ovarian 98.1% | OVCAR-3 ovarian 90.1% | HS 578T breast 80.9% | NCI/ADR-RES ovarian 104%

COc1ccc(/C=C2\Oc3cc(OCCCN4CCCC4)ccc3C2=O)cc1
active: SR leukemia -28.4%
inactive: RPMI-8226 leukemia 86.9% | OVCAR-8 ovarian 95.9% | OVCAR-5 ovarian 92.9% | OVCAR-4 ovarian 90.1% | SK-OV-3 ovarian 106% | IGROV1 ovarian 88.4% | OVCAR-3 ovarian 94.3% | HS 578T breast 89.3% | NCI/ADR-RES ovarian 96.2%

CCOC(=O)c1ccc2c(c1)c1c(C)c3cccnc3c(C)c1n2C
inactive: SR leukemia 16.1% | RPMI-8226 leukemia 62.8% | OVCAR-8 ovarian 46.2% | OVCAR-5 ovarian 69.3% | OVCAR-4 ovarian 62.7% | SK-OV-3 ovarian 84.1% | IGROV1 ovarian 24.1% | OVCAR-3 ovarian 69.8% | HS 578T breast 85.2% | NCI/ADR-RES ovarian 48.4%

C=CCn1cc(-c2nc3ccccc3s2)c2cc(-c3ccc4c5c(cccc35)C(=O)N(CCN3CCNCC3)C4=O)ccc21
inactive: RPMI-8226 leukemia 46.7% | OVCAR-8 ovarian 13.7% | OVCAR-5 ovarian 90.3% | OVCAR-4 ovarian 88.5% | SK-OV-3 ovarian 101% | IGROV1 ovarian 68.1% | OVCAR-3 ovarian 105% | HS 578T breast 91.8% | NCI/ADR-RES ovarian 83.1%
active: SR leukemia 4.31%

Nc1ncnc2c1c(-c1ccc(Oc3ccccc3)cc1)nn2C[C@@H]1SSC[C@@H]1O
active: SR leukemia -37.4% | SK-OV-3 ovarian 3.68% | IGROV1 ovarian -6.92% | OVCAR-3 ovarian 3.23%
inactive: RPMI-8226 leukemia 51.5% | OVCAR-8 ovarian 69.9% | OVCAR-5 ovarian 78.3% | OVCAR-4 ovarian 44.6% | HS 578T breast 56.6% | NCI/ADR-RES ovarian 61.3%

C=C[C@@H]1C[C@@H]2Cc3cc(Cl)ccc3N1O2
inactive: SR leukemia 92.4% | RPMI-8226 leukemia 84.9% | OVCAR-8 ovarian 99.4% | OVCAR-5 ovarian 97.8% | OVCAR-4 ovarian 102% | SK-OV-3 ovarian 101% | IGROV1 ovarian 112% | OVCAR-3 ovarian 109% | HS 578T breast 97.1% | NCI/ADR-RES ovarian 101%

CCN1CCN(CC(=O)N2c3cccc4cccc(c34)N(C(=O)CN3CCN(CC)CC3)C2c2cn(-c3ccccc3)nc2-c2cccc([N+](=O)[O-])c2)CC1
active: SR leukemia -48% | RPMI-8226 leukemia -39.3% | OVCAR-8 ovarian -9.32% | OVCAR-5 ovarian 1.54% | OVCAR-4 ovarian -76.4% | IGROV1 ovarian -29.1% | OVCAR-3 ovarian -70.8%
inactive: SK-OV-3 ovarian 115% | HS 578T breast 69.6% | NCI/ADR-RES ovarian 47.3%

O=C1NN(C(=O)c2ccc(Cl)cc2)C(c2ccccc2)=N/C1=C\c1cn(-c2ccccc2)nc1-c1ccccc1
inactive: SR leukemia 90% | RPMI-8226 leukemia 117% | OVCAR-8 ovarian 94.1% | OVCAR-5 ovarian 93.4% | OVCAR-4 ovarian 96.8% | SK-OV-3 ovarian 102% | IGROV1 ovarian 95.1% | OVCAR-3 ovarian 112% | HS 578T breast 94.8% | NCI/ADR-RES ovarian 92.9%

COC(=O)c1cccc2c1N(C)c1c(cccc1C(=O)OC)CC2
inactive: SR leukemia 114% | RPMI-8226 leukemia 90.5% | OVCAR-8 ovarian 113% | OVCAR-5 ovarian 98.7% | OVCAR-4 ovarian 112% | SK-OV-3 ovarian 110% | IGROV1 ovarian 108% | OVCAR-3 ovarian 102% | HS 578T breast 89.7% | NCI/ADR-RES ovarian 95.6%

COc1cc(/C=C/C(=O)N2CCN(C(=O)/C=C/c3cc(OC)c(OC)c(OC)c3)CC2)cc(OC)c1OC
inactive: SR leukemia 75.2% | RPMI-8226 leukemia 98.6% | OVCAR-8 ovarian 96.4% | OVCAR-5 ovarian 111% | OVCAR-4 ovarian 103% | SK-OV-3 ovarian 116% | IGROV1 ovarian 111% | OVCAR-3 ovarian 117% | HS 578T breast 98.8% | NCI/ADR-RES ovarian 113%

O=C(c1ccccc1)C1OC1c1ccc([N+](=O)[O-])cc1 (stereo not given)
inactive: SR leukemia 33.6% | RPMI-8226 leukemia 55.9% | OVCAR-8 ovarian 68.9% | OVCAR-5 ovarian 102% | OVCAR-4 ovarian 59.9% | SK-OV-3 ovarian 97.3% | IGROV1 ovarian 53.4% | OVCAR-3 ovarian 59.7% | HS 578T breast 88.8% | NCI/ADR-RES ovarian 57.9%

Cc1ccc(S(=O)(=O)NCCNc2nccc(-c3c(-c4cccc(N)c4)nc4sccn34)n2)cc1
inactive: SR leukemia 95.9% | RPMI-8226 leukemia 74.7% | OVCAR-8 ovarian 91.4% | OVCAR-5 ovarian 123% | OVCAR-4 ovarian 58.8% | SK-OV-3 ovarian 103% | IGROV1 ovarian 86.6% | OVCAR-3 ovarian 87.4% | HS 578T breast 99.5% | NCI/ADR-RES ovarian 90.8%

CCN(CC)CCCNc1nccc2ccc(Cl)cc12
inactive: SR leukemia 94.3% | RPMI-8226 leukemia 101% | OVCAR-8 ovarian 94.8% | OVCAR-5 ovarian 92% | OVCAR-4 ovarian 108% | SK-OV-3 ovarian 100% | IGROV1 ovarian 118% | OVCAR-3 ovarian 105% | HS 578T breast 109% | NCI/ADR-RES ovarian 105%

COc1ccc(-c2nc(SCCC(C)C)nc(Nc3ccc(F)c(Cl)c3)c2C#N)cc1
active: OVCAR-4 ovarian -43.1%
inactive: SR leukemia 57.3% | RPMI-8226 leukemia 95.5% | OVCAR-8 ovarian 65.8% | OVCAR-5 ovarian 102% | SK-OV-3 ovarian 96% | IGROV1 ovarian 60.3% | OVCAR-3 ovarian 57.3% | HS 578T breast 65% | NCI/ADR-RES ovarian 81.4%

COc1ccc(Cn2cc3c(c2-c2cc(OC)c(OC)c(OC)c2)CCc2cnoc2-3)cc1
active: SK-OV-3 ovarian -0.435% | IGROV1 ovarian 7.18% | OVCAR-3 ovarian -5.4%
inactive: SR leukemia 13.1% | RPMI-8226 leukemia 23.4% | OVCAR-8 ovarian 34.6% | OVCAR-5 ovarian 47.7% | OVCAR-4 ovarian 22.6% | HS 578T breast 15.9% | NCI/ADR-RES ovarian 20.1%

C=C[C@@H]1C[C@@H]2Cc3cc(F)ccc3N1O2
inactive: SR leukemia 32% | RPMI-8226 leukemia 94.1% | OVCAR-8 ovarian 114% | OVCAR-5 ovarian 97% | OVCAR-4 ovarian 104% | SK-OV-3 ovarian 113% | IGROV1 ovarian 122% | OVCAR-3 ovarian 113% | HS 578T breast 106% | NCI/ADR-RES ovarian 102%

COc1cc([N+](=O)[O-])c2ncccc2c1O
inactive: SR leukemia 107% | RPMI-8226 leukemia 75.6% | OVCAR-8 ovarian 78.5% | OVCAR-5 ovarian 76.4% | OVCAR-4 ovarian 104% | SK-OV-3 ovarian 37% | IGROV1 ovarian 51.8% | OVCAR-3 ovarian 83.1% | NCI/ADR-RES ovarian 91.1%
active: HS 578T breast -3.86%

Clc1cc2c(nn1)Nc1ccccc1S2
inactive: SR leukemia 77.2% | RPMI-8226 leukemia 78.1% | OVCAR-8 ovarian 96.2% | OVCAR-5 ovarian 100% | OVCAR-4 ovarian 95.3% | SK-OV-3 ovarian 99% | IGROV1 ovarian 27.5% | OVCAR-3 ovarian 117% | HS 578T breast 102% | NCI/ADR-RES ovarian 97.5%

S=C(S)NCCc1c[nH]c2ccccc12
inactive: SR leukemia 94.9% | RPMI-8226 leukemia 92.4% | OVCAR-8 ovarian 95.9% | OVCAR-5 ovarian 102% | OVCAR-4 ovarian 111% | SK-OV-3 ovarian 121% | IGROV1 ovarian 81.9% | OVCAR-3 ovarian 101% | HS 578T breast 99.5% | NCI/ADR-RES ovarian 101%

C=CCSc1n[nH]c(-c2cccs2)n1
inactive: SR leukemia 91% | RPMI-8226 leukemia 103% | OVCAR-8 ovarian 102% | OVCAR-5 ovarian 98.2% | OVCAR-4 ovarian 107% | SK-OV-3 ovarian 110% | IGROV1 ovarian 15.8% | OVCAR-3 ovarian 115% | HS 578T breast 101% | NCI/ADR-RES ovarian 102%

Cc1c(C(=N)C(C#N)C#N)c(=N)oc2c1ccc1ccccc12
active: IGROV1 ovarian -2.09%
inactive: SR leukemia 26.1% | RPMI-8226 leukemia 44.7% | OVCAR-8 ovarian 80.8% | OVCAR-5 ovarian 104% | OVCAR-4 ovarian 95.3% | SK-OV-3 ovarian 104% | OVCAR-3 ovarian 95.5% | HS 578T breast 69.8% | NCI/ADR-RES ovarian 83.8%

CC(NNC(C)c1ccccc1)c1ccccc1 (stereo not given)
inactive: SR leukemia 91.9% | RPMI-8226 leukemia 97.8% | OVCAR-8 ovarian 115% | OVCAR-5 ovarian 107% | OVCAR-4 ovarian 112% | SK-OV-3 ovarian 110% | IGROV1 ovarian 117% | OVCAR-3 ovarian 118% | HS 578T breast 128% | NCI/ADR-RES ovarian 105%

COc1ccc(-c2nc(/C=N/Nc3cc(C)nc4ccc(Br)cc34)c(C)o2)cc1
active: SR leukemia -21% | RPMI-8226 leukemia -54.5% | OVCAR-8 ovarian -53.3% | OVCAR-5 ovarian -97.5% | OVCAR-4 ovarian -94.9% | IGROV1 ovarian -80.5% | OVCAR-3 ovarian -96.6% | HS 578T breast -44.4% | NCI/ADR-RES ovarian -65.9%
inactive: SK-OV-3 ovarian 93.2%

COc1ccc(/C(C#N)=C/c2cc(OC)c(OC)c(OC)c2)cc1
inactive: SR leukemia 11.8% | RPMI-8226 leukemia 31.2% | OVCAR-8 ovarian 57.4% | OVCAR-5 ovarian 65.6% | OVCAR-4 ovarian 87.8% | SK-OV-3 ovarian 47.6% | IGROV1 ovarian 44.9% | OVCAR-3 ovarian 36.1% | HS 578T breast 91.4% | NCI/ADR-RES ovarian 20.7%

CCc1ccc(-c2ccc(=O)n(-c3ccc(S(N)(=O)=O)cc3)n2)cc1
inactive: OVCAR-8 ovarian 51.2% | OVCAR-5 ovarian 91.6% | OVCAR-4 ovarian 74.5% | SK-OV-3 ovarian 49.5% | HS 578T breast 28.6%
active: SR leukemia -11.9% | RPMI-8226 leukemia -29.9% | IGROV1 ovarian -5.72% | OVCAR-3 ovarian -56.8% | NCI/ADR-RES ovarian 1%

Cc1cc(N/N=C/c2nc(-c3ccccc3)oc2C)c2cc(Cl)ccc2n1
active: SR leukemia -13.7% | RPMI-8226 leukemia -39.4% | OVCAR-8 ovarian -41.7% | OVCAR-5 ovarian -88.5% | OVCAR-4 ovarian -89.6% | IGROV1 ovarian -83.7% | OVCAR-3 ovarian -92.5% | HS 578T breast -48.9% | NCI/ADR-RES ovarian -62.5%
inactive: SK-OV-3 ovarian 76.4%

C/C(=C\c1ccc(OCC(=O)O)c(Cl)c1Cl)[N+](=O)[O-]
inactive: SR leukemia 72.1% | RPMI-8226 leukemia 99.7% | OVCAR-8 ovarian 93.7% | OVCAR-5 ovarian 113% | OVCAR-4 ovarian 114% | SK-OV-3 ovarian 94% | IGROV1 ovarian 133% | OVCAR-3 ovarian 99.9% | HS 578T breast 107% | NCI/ADR-RES ovarian 102%

Reference: PubChem BioAssay (NCI)
